Reference: PubChem BioAssay AID1159580 (chemical genetic matrix, 2015)
The whole screen tested about 5,500 compounds, of which about 2,000 (36%) were called active. Another 18% or so got no clear call; they are omitted. Cut-off read from the data, not from the text of the source: active = normalized growth mostly below about 0.91 (no sharp cut-off); inconclusive = no clear call, values can overlap the other calls; inactive = mostly above about 0.92. The list shows a part of the results.

Test: chemical genetic growth profiling, strain panel (AID 1159580);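 note: tested at 20 µM; growth read once vehicle control cultures reached saturation at 30 °C; 1 = growth at the plate median or of vehicle wells; lower values mean less growth of the strain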
Settings: growth OD

Measured: normalized growth

C=CCc1cc(OC)c2c(c1OC)OCO2
active: S. cerevisiae deletion strains, locus YKL068W, hits give low values 0.94 | S. cerevisiae deletion strains, locus YKR026C, strain gcn3, hits give low values 0.909 | S. cerevisiae deletion strains, locus YKR091W, strain srl3, hits give low values 0.922 | S. cerevisiae deletion strains, locus YLL026W, hits give low values 0.923 | S. cerevisiae deletion strains, locus YLR102C, strain apc9, hits give low values 0.923 | S. cerevisiae deletion strains, locus YLR320W, strain mms22, hits give low values 0.666 | S. cerevisiae deletion strains, locus YML124C, strain tub3, hits give low values 0.931 | S. cerevisiae deletion strains, locus YMR129W, hits give low values 0.921 | S. cerevisiae deletion strains, locus YMR205C, strain PFK2, hits give low values 0.83 | S. cerevisiae deletion strains, locus YNL071W, strain lat1, hits give low values 0.737 | S. cerevisiae deletion strains, locus YNL233W, strain BNI4, hits give low values 0.835 | S. cerevisiae deletion strains, locus YNL307C, strain MCK1, hits give low values 0.862 | S. cerevisiae deletion strains, locus YOR184W, strain ser1, hits give low values 0.872 | S. cerevisiae deletion strains, locus YPL240C, strain hsp82, hits give low values 0.927 | S. cerevisiae deletion strains, locus YPR119W, strain clb2, hits give low values 0.926
inactive: S. cerevisiae deletion strains, locus YJR075W, strain HOC1, hits give low values 0.928 | S. cerevisiae deletion strains, locus YKL009W, strain mrt4, hits give low values 0.953 | S. cerevisiae deletion strains, locus YKL085W, strain MDH1 (second series), hits give low values 0.939 | S. cerevisiae deletion strains, locus YKL085W, strain MDH1, hits give low values 0.939 | S. cerevisiae deletion strains, locus YKL160W, strain elf1, hits give low values 0.915 | S. cerevisiae deletion strains, locus YKL190W, strain CNB1, hits give low values 0.964 | S. cerevisiae deletion strains, locus YKR001C, strain vps1, hits give low values 0.953 | S. cerevisiae deletion strains, locus YLL001W, strain dnm1, hits give low values 0.96 | S. cerevisiae deletion strains, locus YLL041C, strain sdh2, hits give low values 0.947 | S. cerevisiae deletion strains, locus YLR027C, strain aat2, hits give low values 0.941 | S. cerevisiae deletion strains, locus YLR039C, strain RIC1, hits give low values 1.03 | S. cerevisiae deletion strains, locus YLR058C, strain SHM2, hits give low values 0.976 | S. cerevisiae deletion strains, locus YLR113W, strain HOG1, hits give low values 0.957 | S. cerevisiae deletion strains, locus YLR221C, strain rsa3, hits give low values 0.948 | S. cerevisiae deletion strains, locus YLR258W, strain gsy2, hits give low values 0.941 | S. cerevisiae deletion strains, locus YLR262C, strain YPT6 (second series), hits give low values 0.903 | S. cerevisiae deletion strains, locus YLR262C, strain YPT6, hits give low values 1.06 | S. cerevisiae deletion strains, locus YLR268W, strain sec22, hits give low values 1.01 | S. cerevisiae deletion strains, locus YLR330W, strain CHS5, hits give low values 0.967 | S. cerevisiae deletion strains, locus YLR342W, strain FKS1 (second series), hits give low values 0.953 | S. cerevisiae deletion strains, locus YLR342W, strain FKS1, hits give low values 0.932 | S. cerevisiae deletion strains, locus YLR357W, strain rsc2, hits give low values 1.07 | S. cerevisiae deletion strains, locus YLR370C, strain arc18, hits give low values 0.924 | S. cerevisiae deletion strains, locus YLR371W, strain rom2, hits give low values 0.943 | S. cerevisiae deletion strains, locus YLR384C, strain iki3, hits give low values 0.935 | S. cerevisiae deletion strains, locus YLR418C, strain cdc73, hits give low values 0.938 | S. cerevisiae deletion strains, locus YML016C, strain PPZ1, hits give low values 0.988 | S. cerevisiae deletion strains, locus YML032C, strain rad52, hits give low values 0.987 | S. cerevisiae deletion strains, locus YML120C, strain ndi1, hits give low values 0.969 | S. cerevisiae deletion strains, locus YMR058W, strain fet3, hits give low values 0.951 | S. cerevisiae deletion strains, locus YMR078C, strain ctf18, hits give low values 0.943 | S. cerevisiae deletion strains, locus YMR125W, strain sto1, hits give low values 0.896 | S. cerevisiae deletion strains, locus YMR223W, strain ubp8, hits give low values 0.935 | S. cerevisiae deletion strains, locus YMR231W, strain pep5, hits give low values 1 | S. cerevisiae deletion strains, locus YMR263W, strain SAP30, hits give low values 0.94 | S. cerevisiae deletion strains, locus YMR307W, strain GAS1, hits give low values 0.987 | S. cerevisiae deletion strains, locus YNL067W, strain RPL9B, hits give low values 0.921 | S. cerevisiae deletion strains, locus YNL128W, strain TEP1, hits give low values 0.971 | S. cerevisiae deletion strains, locus YNL153C, strain GIM3, hits give low values 0.97 | S. cerevisiae deletion strains, locus YNL183C, strain NPR1, hits give low values 0.916 | S. cerevisiae deletion strains, locus YNL209W, strain ssb2, hits give low values 0.962 | S. cerevisiae deletion strains, locus YNL248C, strain rpa49, hits give low values 0.969 | S. cerevisiae deletion strains, locus YNL250W, strain rad50, hits give low values 0.967 | S. cerevisiae deletion strains, locus YNL271C, strain bni1, hits give low values 0.929 | S. cerevisiae deletion strains, locus YNL298W, strain CLA4, hits give low values 0.96 | S. cerevisiae deletion strains, locus YNL322C, strain KRE1 (second series), hits give low values 0.933 | S. cerevisiae deletion strains, locus YNL322C, strain KRE1, hits give low values 0.961 | S. cerevisiae deletion strains, locus YNR049C, strain mso1, hits give low values 0.942 | S. cerevisiae deletion strains, locus YNR052C, strain pop2, hits give low values 0.984 | S. cerevisiae deletion strains, locus YOL006C, strain TOP1, hits give low values 0.589 | S. cerevisiae deletion strains, locus YOL012C, strain htz1 1.06 | S. cerevisiae deletion strains, locus YOL147C, strain pex11, hits give low values 0.943 | S. cerevisiae deletion strains, locus YOR001W, strain rrp6, hits give low values 0.949 | S. cerevisiae deletion strains, locus YOR061W, strain CKA2, hits give low values 0.981 | S. cerevisiae deletion strains, locus YOR069W, strain VPS5, hits give low values 0.99 | S. cerevisiae deletion strains, locus YOR070C, strain gyp1, hits give low values 0.982 | S. cerevisiae deletion strains, locus YOR080W, strain dia2, hits give low values 0.991 | S. cerevisiae deletion strains, locus YOR083W, strain WHI5, hits give low values 0.951 | S. cerevisiae deletion strains, locus YOR106W, strain vam3, hits give low values 0.956 | S. cerevisiae deletion strains, locus YOR136W, strain idh2, hits give low values 0.974 | S. cerevisiae deletion strains, locus YOR144C, strain elg1, hits give low values 0.952 | S. cerevisiae deletion strains, locus YOR231W, strain MKK1, hits give low values 0.999 | S. cerevisiae deletion strains, locus YOR265W, strain rbl2, hits give low values 0.967 | S. cerevisiae deletion strains, locus YOR270C, strain vph1, hits give low values 0.841 | S. cerevisiae deletion strains, locus YOR290C, strain snf2, hits give low values 0.926 | S. cerevisiae deletion strains, locus YOR316C, strain cot1, hits give low values 0.929 | S. cerevisiae deletion strains, locus YPL051W, strain arl3, hits give low values 0.998 | S. cerevisiae deletion strains, locus YPL055C, strain LGE1, hits give low values 0.908 | S. cerevisiae deletion strains, locus YPL078C, strain atp4, hits give low values 0.906 | S. cerevisiae deletion strains, locus YPL106C, strain sse1, hits give low values 0.987 | S. cerevisiae deletion strains, locus YPL241C, strain CIN2, hits give low values 0.967 | S. cerevisiae deletion strains, locus YPL256C, strain CLN2, hits give low values 0.977 | S. cerevisiae deletion strains, locus YPR141C, strain kar3, hits give low values 0.94 | S. cerevisiae deletion strains, locus YPR163C, strain tif3, hits give low values 0.968 | S. cerevisiae deletion strains, locus YPR167C, strain met16, hits give low values 0.939 | S. cerevisiae deletion strains, strain wtn01, hits give low values 0.933 | S. cerevisiae strains, strain wild type, hits give low values 0.999
